Values joined by “and” are separate entries in the source; they are usually repeats but may differ in a detail not shown here. Equal values may be shown once. Some structures have more than one record in an assay (separate samples or runs), and their calls can disagree. Active and inactive are the calls of the source. How the source made its calls: active means hit-call score of the fitted dose curve at least 0.9, where 1 is the maximum; inactive means score below 0.9.
Experiments:
[1] = ATG_CRE_CIS: Attagene CIS-FACTORIAL HepG2 Assay for human cAMP Responsive Element (CRE) binding protein 3 (AID 2282926); conditions: HepG2 CRE cis-reporter, Attagene multiplexed mRNA; actives raise or lower the signal
Procedure, shortened: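 We dosed HepG2 cells bearing multiple cis-promoter reporter units for 24 h and measured reporter mRNA by RT-PCR with capillary electrophoresis detection. Bidirectional concentration-response fitting used DMSO as negative control.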

[2] = target: CCAAT/enhancer-binding protein beta (Homo sapiens) (UniProt P17676); assay: ATG_C_EBP_CIS: Attagene CIS-FACTORIAL HepG2 Assay for human CCAAT/Enhancer Binding Protein (C/EBP) beta (AID 2282927); conditions: HepG2 Attagene cis-factorial transcription factor reporter; actives raise or lower the signal
CCAAT/enhancer-binding protein beta (Homo sapiens), sequence (P17676 whole entry, looked up): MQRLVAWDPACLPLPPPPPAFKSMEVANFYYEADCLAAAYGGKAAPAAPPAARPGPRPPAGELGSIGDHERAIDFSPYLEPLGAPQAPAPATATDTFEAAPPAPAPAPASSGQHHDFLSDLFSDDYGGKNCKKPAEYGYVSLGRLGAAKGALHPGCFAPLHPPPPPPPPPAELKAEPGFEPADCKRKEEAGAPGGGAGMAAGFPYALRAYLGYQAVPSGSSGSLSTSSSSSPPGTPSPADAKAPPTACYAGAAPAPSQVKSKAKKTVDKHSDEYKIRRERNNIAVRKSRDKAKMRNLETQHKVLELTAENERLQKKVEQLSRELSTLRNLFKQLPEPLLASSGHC
Procedure, shortened: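 Changes in reporter mRNA, rather than exogenous chimeric receptor activity, reflect native C/EBP signalling in transfected HepG2 cells dosed for 24 h; transcripts are detected by RT-PCR and capillary electrophoresis.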

[3] = ATG_CMV_CIS: Attagene CIS-FACTORIAL HepG2 Assay for human CMV (Internal Marker) (AID 2282928); conditions: HepG2 CMV promoter reporter, transcription factor profiling; actives raise or lower the signal;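 further: endpoint acts as a background internal control marker rather than a target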
Procedure, shortened: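 Endogenous transcription factor activity read in HepG2 via transfected cis-promoter reporter units. After 24 h dosing, reporter mRNA measured by RT-PCR/capillary electrophoresis; gain or loss of signal fit relative to DMSO.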

[4] = ATG_DR4_LXR_CIS: Attagene CIS-FACTORIAL HepG2 Assay for human Liver X Receptor (LXR), DR4 submotif (AID 2282929); conditions: HepG2 Attagene DR4 cis-reporter, mRNA transcription; actives raise or lower the signal
Procedure, shortened: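 Endogenous factor activity at a DR4 cis-element is read as reporter mRNA in transiently transfected HepG2 cells. Exposure lasts 24 h; transcripts are amplified, fluorescently labelled and sized by capillary electrophoresis, with DMSO as baseline.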

[5] = target: Aryl hydrocarbon receptor (Homo sapiens) (UniProt P35869); assay: ATG_Ahr_CIS: Attagene CIS-FACTORIAL HepG2 Assay for human Aryl Hydrocarbon Receptor (Ahr) (AID 2282930); conditions: HepG2 AhR cis-factorial reporter transcription; actives raise or lower the signal
Aryl hydrocarbon receptor (Homo sapiens), sequence (P35869 whole entry, looked up): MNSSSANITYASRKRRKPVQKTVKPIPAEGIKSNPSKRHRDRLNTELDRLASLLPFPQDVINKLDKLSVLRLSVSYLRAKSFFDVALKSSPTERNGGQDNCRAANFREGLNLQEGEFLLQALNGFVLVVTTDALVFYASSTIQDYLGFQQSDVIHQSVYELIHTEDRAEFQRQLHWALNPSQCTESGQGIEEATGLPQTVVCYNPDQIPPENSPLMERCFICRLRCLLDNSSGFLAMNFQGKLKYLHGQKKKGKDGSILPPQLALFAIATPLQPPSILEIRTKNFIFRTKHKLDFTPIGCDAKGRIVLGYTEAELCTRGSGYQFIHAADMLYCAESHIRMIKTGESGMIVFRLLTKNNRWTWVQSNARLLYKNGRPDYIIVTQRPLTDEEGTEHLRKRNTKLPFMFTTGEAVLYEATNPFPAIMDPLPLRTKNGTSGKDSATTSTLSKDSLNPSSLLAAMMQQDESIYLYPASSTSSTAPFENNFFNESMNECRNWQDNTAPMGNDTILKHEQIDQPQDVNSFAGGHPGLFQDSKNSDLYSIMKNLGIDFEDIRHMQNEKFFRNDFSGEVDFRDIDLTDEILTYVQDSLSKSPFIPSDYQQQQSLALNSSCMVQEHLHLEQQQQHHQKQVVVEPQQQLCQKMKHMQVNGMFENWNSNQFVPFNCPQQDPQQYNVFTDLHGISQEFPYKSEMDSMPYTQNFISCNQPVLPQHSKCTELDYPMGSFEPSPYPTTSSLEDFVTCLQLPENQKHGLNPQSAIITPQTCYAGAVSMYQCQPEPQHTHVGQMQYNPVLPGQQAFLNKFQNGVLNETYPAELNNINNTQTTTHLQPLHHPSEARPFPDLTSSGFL
Procedure, shortened: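 HepG2, transient MRTU (cis) transfection, 24 h exposure. RNA → cDNA → PCR → 6-FAM primer extension → HpaI 2 h 37 C → CE. Fit: bidirectional, DMSO baseline.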

[6] = ATG_AP_1_CIS: Attagene CIS-FACTORIAL HepG2 Assay for human Activator Protein 1 (AP-1) (AID 2282931); conditions: HepG2 Attagene cis-factorial AP-1 reporter mRNA; actives raise or lower the signal
Procedure, shortened: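 Fluorescence of labelled PCR fragments separated by capillary electrophoresis gives reporter mRNA levels. HepG2 with transfected cis-regulated reporter units, 24 h exposure; DMSO serves as baseline for bidirectional curve fits.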

[7] = ATG_AP_2_CIS: Attagene CIS-FACTORIAL HepG2 Assay for human Activator Protein 2 (AP-2) (AID 2282932); conditions: HepG2 AP-2 cis-reporter, Attagene transcription factor profiling; actives raise or lower the signal
Procedure, shortened: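 Step one: transient transfection of HepG2 with reporter transcription units. Step two: 24 h chemical exposure. Step three: RNA extraction, RT-PCR, labelled fragment analysis by capillary electrophoresis; DMSO serves as baseline.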

[8] = ATG_BRE_CIS: Attagene CIS-FACTORIAL HepG2 Assay for human Bone Morphogenetic Protein (BMP) Response Element (BRE) (AID 2282933); conditions: HepG2 BMP response element reporter, Attagene transcription factor profiling; actives raise or lower the signal
Procedure, shortened: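 A HepG2 multiplex reporter system measured inducible reporter mRNA 24 h post-dosing. Detection: RT-PCR, 6-FAM primer extension, HpaI digestion, capillary electrophoresis. Activity fitted bidirectionally relative to DMSO.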

[9] = target: Retinoic acid receptor alpha (Homo sapiens) (UniProt P10276); assay: ATG_DR5_RAR_CIS: Attagene CIS-FACTORIAL HepG2 Assay for human Retinoic Acid Receptor Alpha (RARE), DR5 submotif (AID 2282934); conditions: HepG2 Attagene cis-factorial RARE DR5 reporter, mRNA; actives raise or lower the signal;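 on AC50: reporter responds to endogenous RAR alpha beta and gamma in HepG2 not RARA alone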
Retinoic acid receptor alpha (Homo sapiens), sequence (P10276 whole entry, looked up): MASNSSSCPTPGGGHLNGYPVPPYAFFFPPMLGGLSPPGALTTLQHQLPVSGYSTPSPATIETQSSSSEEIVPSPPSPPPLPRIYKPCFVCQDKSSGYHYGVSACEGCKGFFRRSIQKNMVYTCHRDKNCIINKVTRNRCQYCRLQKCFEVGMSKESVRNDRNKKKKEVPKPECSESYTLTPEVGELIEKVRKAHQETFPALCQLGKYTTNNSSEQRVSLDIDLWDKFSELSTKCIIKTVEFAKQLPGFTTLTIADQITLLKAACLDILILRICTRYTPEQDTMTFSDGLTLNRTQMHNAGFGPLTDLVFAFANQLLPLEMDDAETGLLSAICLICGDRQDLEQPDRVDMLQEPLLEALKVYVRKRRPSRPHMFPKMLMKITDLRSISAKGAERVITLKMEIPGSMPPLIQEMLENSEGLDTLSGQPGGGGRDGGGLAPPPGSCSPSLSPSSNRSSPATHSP
Procedure, shortened: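 HepG2, transient cis-reporter transfection, 24 h exposure. mRNA readout: RT-PCR, FAM label, HpaI cut, capillary electrophoresis. DMSO baseline, gain/loss fitting.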

[10] = target: Transcription factor E2F1 (Homo sapiens) (UniProt Q01094); assay: ATG_E2F_CIS: Attagene CIS-FACTORIAL HepG2 Assay for human E2F Transcription Factor 1 (AID 2282935); conditions: HepG2 Attagene cis-reporter, E2F reporter RNA transcripts; actives raise or lower the signal
Transcription factor E2F1 (Homo sapiens), sequence (Q01094 whole entry, looked up): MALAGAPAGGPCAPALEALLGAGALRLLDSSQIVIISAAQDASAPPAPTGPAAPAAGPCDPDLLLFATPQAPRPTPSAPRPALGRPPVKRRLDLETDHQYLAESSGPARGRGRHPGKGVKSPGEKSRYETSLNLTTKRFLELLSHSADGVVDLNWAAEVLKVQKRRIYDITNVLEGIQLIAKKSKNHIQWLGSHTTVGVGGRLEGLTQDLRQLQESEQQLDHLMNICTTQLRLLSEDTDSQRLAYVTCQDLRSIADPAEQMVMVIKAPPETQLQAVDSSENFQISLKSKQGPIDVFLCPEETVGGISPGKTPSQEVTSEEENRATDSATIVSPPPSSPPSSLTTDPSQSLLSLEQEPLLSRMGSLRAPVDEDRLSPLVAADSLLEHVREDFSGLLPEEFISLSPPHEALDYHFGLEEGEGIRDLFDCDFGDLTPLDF
Procedure, shortened: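 Total RNA from 24 h-treated, reporter-transfected HepG2 cells undergoes DNase I treatment, oligo(dT) reverse transcription, PCR and 6-FAM primer extension before capillary electrophoresis.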

[11] = ATG_E_Box_CIS: Attagene CIS-FACTORIAL HepG2 Assay for human Enhancer Box (E-box) (AID 2282936); conditions: HepG2 E-box cis-reporter transcription, actives raise or lower the signal
Procedure, shortened: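 DMSO served as negative control and baseline for bidirectional fitting. Human hepatoma HepG2 cells, transiently transfected with cis-reporter constructs, were dosed 24 h; reporter mRNA read by RT-PCR and capillary electrophoresis.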

[12] = ATG_M_61_CIS: Attagene CIS-FACTORIAL HepG2 Assay for M61 Transcription Factor (Internal Marker) (AID 2282937); conditions: HepG2 Attagene CIS-FACTORIAL M61 internal marker reporter; actives raise or lower the signal
Procedure, shortened: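 This endpoint serves as an internal background control within a multiplexed HepG2 cis-reporter panel. Cells are exposed for 24 h; reporter mRNA is amplified, fluorescently labelled and sized by capillary electrophoresis, with DMSO as negative control.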

[13] = ATG_EGR_CIS: Attagene CIS-FACTORIAL HepG2 Assay for human Early Growth Response 1 (EGR1) (AID 2282938); conditions: HepG2 Attagene CIS-FACTORIAL EGR reporter mRNA; actives raise or lower the signal
Procedure, shortened: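 HepG2, transient MRTU transfection (cis promoters), 24 h compound. RNA → RT (oligo-dT) → PCR → 6-FAM labelling → HpaI cut → CE fluorescence. Bidirectional fit, DMSO baseline.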

[14] = ATG_M_19_CIS: Attagene CIS-FACTORIAL HepG2 Assay for M19 Transcription Factor (Internal Marker) (AID 2282939); conditions: HepG2 Attagene CIS-FACTORIAL M19 internal marker reporter; actives raise or lower the signal
Procedure, shortened: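 Chemical-treated HepG2 (24 h) with MRTU constructs; reporter transcripts detected by fluorescent RT-PCR fragment analysis on capillary electrophoresis. Internal background marker, DMSO as baseline.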

[15] = ATG_ERE_CIS: Attagene CIS-FACTORIAL HepG2 Assay for Estrogen Response Element (ERE) (AID 2282940); conditions: HepG2 ERE cis-reporter, Attagene RNA transcript; actives raise or lower the signal
Procedure, shortened: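 Human liver cells (HepG2) bearing transiently transfected, promoter-regulated reporter units were exposed 24 h. Reporter mRNA induction was detected by capillary electrophoresis of labelled RT-PCR products and fitted bidirectionally to DMSO.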

[16] = ATG_Ets_CIS: Attagene CIS-FACTORIAL HepG2 Assay for human Erythroblast Transformation Specific (ETS) (AID 2282941); conditions: HepG2 ETS cis-reporter transcription, actives raise or lower the signal
Procedure, shortened: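 Steps: transfect HepG2 with multiple reporter units; treat compound 24 h; isolate RNA, DNase-treat, reverse-transcribe; PCR-amplify, label with 6-FAM, digest with HpaI; separate by capillary electrophoresis. Activity fitted both directions versus DMSO.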

[17] = target: Hepatocyte nuclear factor 3-beta (Homo sapiens) (UniProt Q9Y261); assay: ATG_FoxA2_CIS: Attagene CIS-FACTORIAL HepG2 Assay for human Forkhead box A2 (FOXA2) (AID 2282942); conditions: HepG2 cis-reporter transcription factor activity, 24 h; actives raise or lower the signal
Hepatocyte nuclear factor 3-beta (Homo sapiens), sequence (Q9Y261 whole entry, looked up): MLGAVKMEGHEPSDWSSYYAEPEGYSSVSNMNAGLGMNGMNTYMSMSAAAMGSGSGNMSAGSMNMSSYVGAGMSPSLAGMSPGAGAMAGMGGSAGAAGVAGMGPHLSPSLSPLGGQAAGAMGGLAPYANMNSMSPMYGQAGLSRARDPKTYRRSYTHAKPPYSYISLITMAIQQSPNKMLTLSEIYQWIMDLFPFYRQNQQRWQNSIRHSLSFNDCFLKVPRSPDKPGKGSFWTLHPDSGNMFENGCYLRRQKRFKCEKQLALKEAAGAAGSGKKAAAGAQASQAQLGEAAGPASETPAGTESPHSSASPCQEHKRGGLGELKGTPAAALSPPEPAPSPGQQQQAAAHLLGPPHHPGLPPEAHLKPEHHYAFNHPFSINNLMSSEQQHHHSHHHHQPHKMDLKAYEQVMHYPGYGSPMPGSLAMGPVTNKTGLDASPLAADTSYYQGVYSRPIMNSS
Procedure, shortened: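 Cells: HepG2, transient multiplex reporter transfection. Exposure 24 h. Detection: reporter-specific RT-PCR, fluorescent labelling, restriction digest, capillary electrophoresis. Analysis: bidirectional curve fit, DMSO as negative control.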

[18] = ATG_FoxO_CIS: Attagene CIS-FACTORIAL HepG2 Assay for human Forkhead box O (FoxO) (AID 2282943); conditions: HepG2 Attagene cis-reporter, FoxO element, mRNA; actives raise or lower the signal
Procedure, shortened: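 Human hepatoma HepG2 cells carry transiently introduced reporter transcription units controlled by cis promoter elements. Chemical treatment lasted 24 h, and mRNA signal was compared with DMSO.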

[19] = ATG_GATA_CIS: Attagene CIS-FACTORIAL HepG2 Assay for human GATA Binding Protein (AID 2282944); conditions: HepG2 GATA cis-element reporter, Attagene multiplex mRNA; actives raise or lower the signal
Procedure, shortened: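 Transfected cis-reporter HepG2 cells were treated with chemicals for 24 hours. Total RNA was then converted to cDNA, amplified with reporter-specific primers and analysed by fluorescent capillary electrophoresis, using DMSO-treated wells as baseline.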

[20] = ATG_GLI_CIS: Attagene CIS-FACTORIAL HepG2 Assay for human Zinc Finger Protein GLI1 (AID 2282945); conditions: HepG2, Attagene cis-factorial reporter mRNA, GLI element; actives raise or lower the signal
Procedure, shortened: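 Bidirectional curve fits relative to DMSO, using reporter mRNA levels from RT-PCR plus capillary electrophoresis. Cells were HepG2 transiently carrying cis-regulated reporter constructs, harvested 24 h after dosing.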

CN(C[C@@H](CC[N+]12CCC(C3CCCCC3)(CC1)CC2)c1ccc(Cl)c(Cl)c1)C(=O)c1cc(C(F)(F)F)cc(C(F)(F)F)c1
outcome [1]: inactive
outcome [2]: inactive
outcome [3]: inactive
outcome [4]: inactive
outcome [5]: inactive
outcome [6]: inactive
outcome [7]: inactive
outcome [8]: inactive
outcome [9]: inactive
outcome [10]: inactive
outcome [11]: inactive
outcome [12]: inactive
outcome [13]: inactive
outcome [14]: inactive
outcome [15]: inactive
outcome [16]: inactive
outcome [17]: inactive
outcome [18]: inactive
outcome [19]: inactive
outcome [20]: inactive

COc1cccc([C@H](O)C2CCN(CCc3ccc(F)cc3)CC2)c1OC
outcome [1]: inactive
outcome [2]: inactive
outcome [3]: inactive
AC50 [4]: 100 µM (active)
outcome [5]: inactive
outcome [6]: inactive
outcome [7]: inactive
outcome [8]: inactive
outcome [9]: inactive
outcome [10]: inactive
AC50 [11]: 100 µM (active)
outcome [12]: inactive
outcome [13]: inactive
outcome [14]: inactive
outcome [15]: inactive
outcome [16]: inactive
outcome [17]: inactive
outcome [18]: inactive
outcome [19]: inactive
outcome [20]: inactive

NC(=O)c1nc(-c2cccc(-c3cc(F)ccc3OCC(F)(F)C(F)(F)F)c2)n[nH]1
AC50 [1]: 27.7 µM (active)
outcome [2]: inactive
AC50 [3]: 12.1 µM (active)
AC50 [4]: 44.4 µM (active)
outcome [5]: inactive
AC50 [6]: 24 µM (active)
AC50 [8]: 19.8 µM (active)
outcome [9]: inactive
AC50 [10]: 16.8 µM (active)
outcome [11]: inactive
outcome [12]: inactive
AC50 [13]: 40.2 µM (active)
outcome [14]: inactive
outcome [15]: inactive
outcome [16]: inactive
outcome [17]: inactive
outcome [20]: inactive

CCCCCCCC[Si](OCC)(OCC)OCC
AC50 [1]: 54.5 µM (active)
outcome [1]: inactive
AC50 [2]: 65.7 µM (active)
outcome [2]: inactive
AC50 [3]: 62.9 µM (active) [middle of 4 runs]
outcome [5]: inactive
AC50 [6]: 70.2 µM (active) [middle of 4 runs]
outcome [7]: inactive
AC50 [8]: 159 µM (active)
outcome [8]: inactive
AC50 [9]: 69.2 µM (active)
outcome [9]: inactive
AC50 [10]: 153 µM (active)
outcome [10]: inactive
AC50 [11]: 48.4 µM (active)
outcome [11]: inactive
outcome [12]: inactive
outcome [13]: inactive
outcome [14]: inactive
AC50 [16]: 100 µM (active) and 75.6 µM (active)
outcome [16]: inactive
outcome [17]: inactive
outcome [18]: inactive
outcome [19]: inactive
AC50 [20]: 162 µM (active)
outcome [20]: inactive

CCCCOC(=O)c1ccc(O)cc1
AC50 [1]: 72.6 µM (active)
outcome [1]: inactive
AC50 [2]: 100 µM (active)
outcome [2]: inactive
outcome [3]: inactive
AC50 [4]: 169 µM (active)
outcome [4]: inactive
outcome [5]: inactive
outcome [6]: inactive
AC50 [7]: 136 µM (active)
outcome [7]: inactive
AC50 [8]: 166 µM (active) [middle of 4 runs]
outcome [9]: inactive
outcome [10]: inactive
AC50 [11]: 138 µM (active)
outcome [11]: inactive
outcome [12]: inactive
AC50 [13]: 97.1 µM (active)
outcome [13]: inactive
outcome [14]: inactive
AC50 [16]: 157 µM (active)
outcome [16]: inactive
outcome [17]: inactive
outcome [18]: inactive
AC50 [19]: 164 µM (active)
outcome [19]: inactive
AC50 [20]: 125 µM (active)
outcome [20]: inactive

O=C1O[C@H]([C@@H](O)CO)C(O)=C1O
outcome [1]: inactive
outcome [2]: inactive
outcome [3]: inactive
outcome [4]: inactive
AC50 [5]: 62 µM (active)
outcome [5]: inactive
outcome [6]: inactive
outcome [7]: inactive
outcome [8]: inactive
outcome [10]: inactive
outcome [11]: inactive
outcome [12]: inactive
outcome [13]: inactive
outcome [14]: inactive
outcome [16]: inactive
outcome [17]: inactive
outcome [18]: inactive
outcome [20]: inactive
